Data on 59 compounds can be found in PubChem BioAssay AID449762 (Southern Research Specialized Biocontainment Screening …, 2010).

The whole screen tested about 330,000 compounds, of which about 1,900 (0.58%) were called active. Roughly 4% stayed inconclusive and do not appear here. Only a sample is shown. Entries with a potency or affinity are not part of this list. Unmarked numbers belong to inactive results. Cut-off read from the data, not from the text of the source: inconclusive = inhibition above about 70% without an active follow-up result; inactive = below that.

One may read the inhibition as the change of the read-out against control, counted positive when it falls.

The assay in a line: M. tuberculosis growth inhibition, HTS (AID 449762).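 Note: bacterial growth assessed after seven days of incubation.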 Conditions: M. tuberculosis H37Rv growth inhibition, 7H9 media; at 25 µM; active compounds read high.
For the compound `O=C1/C(=C/c2cccnc2)CC/C1=C\c1cccnc1`, the inhibition is -0.97%.
The same measure for `CC(C)/C=C1\CC/C(=C\c2cccnc2)C1=O`: 11%; for `COc1cc(/C=C/C(=O)OC(C)C(=O)Nc2ccc(Cl)cn2)ccc1OC(F)F` (centres undefined): 28.3%.
The value for `COc1ccc(Nc2nc(Cl)nc(NCc3ccco3)n2)c(OC)c1` was -5.12%; that for `Cc1noc(NS(=O)(=O)c2ccc(NC(=O)/C=C/c3ccc(C(C)C)cc3)cc2)c1C` was -12.3%; that for `CC(C)N1C(=O)S/C(=C\c2ccc(-c3ccc(Cl)c(C(=O)O)c3)o2)C1=O` was 4.73%.
For the compound `CCN(CC)c1ccc(C=C2C(=O)N(C)C(=S)N(C)C2=O)o1`, the inhibition was 1.5%.
The same measure for `NC(=O)CN1CCCC1c1ccc2c(c1)OCCO2` (centres undefined): -1.31%; for `CC(=O)c1ccc(OCC(=O)N2CCCC2c2ccc3c(c2)OCCCO3)cc1` (centres undefined): -12.4%.
The value for `CCc1nnc(NC(=O)CN2CCN(Cc3cccc(F)c3)CC2)s1` was 13.7%.
The value for `COc1ccc(NS(=O)(=O)c2cccc(C(=O)NCc3ccccn3)c2)cc1` was -5.64%; that for `O=C(CCn1cnnn1)Nc1ccc(Cl)cc1Cl` was -5.53%.
Take `O=C(CN1CCCC1)Nc1ccc([N+](=O)[O-])cc1`: the inhibition was 4.32%.
The same measure for `O=C(CN1CCCCC1)Nc1nnc(-c2ccccc2)s1`: 5.25%; for `O=C(OCC(=O)N1CCCC1)c1ccc(Cl)c([N+](=O)[O-])c1`: -6.77%.
The value for `COc1ccccc1N1CCN(c2ccc(Cl)nn2)CC1` was 0.36%; that for `COc1ccccc1N1CCN(c2ccc3ccccc3n2)CC1` was 1.84%; that for `CCCNC(=O)NC(=O)COC(=O)c1cccc(NS(=O)(=O)c2ccc(F)c(F)c2)c1` was 5.38%.
The same measure for `CC1(C2CC2)NC(=O)N(CC(=O)N2CCN(c3ccccc3)CC2)C1=O` (centres undefined): -0.6%.
`Nc1nc(-c2ccco2)nn1C(=O)CCc1ccccc1`: the inhibition was 6.17%.
The same measure for `CC(=O)c1ccc(NC(=O)C2=CC(c3cccs3)=NS(=O)(=O)N2C)cc1`: 2.16%; for `O=c1[nH]c(Nc2ccccc2)cc2ccccc12`: 0.07%.
The same measure for `O=c1[nH]c(Nc2ccc(F)cc2)cc2ccccc12`: -14.1%; for `NS(=O)(=O)c1ccc(NC2=CC(=O)C(=O)c3ccccc32)cc1`: 11.2%.
The value for `CC(=O)Nc1ccc(NC2=CC(=O)c3ccccc3C2=O)cc1` was 3.89%.
With `COC(=O)CN(c1ccc(C)cc1)S(=O)(=O)c1c(C)[nH]c(=O)[nH]c1=O`, the inhibition was -6.71%.
The same measure for `C=CCSc1nnc(NC(=O)c2ccc(N3CCCC3=O)cc2)s1`: -1.46%; for `C=CC[C@H](CC(=O)NCCO)C(=O)NC[C@@H](OC(=O)[C@@H](CC=C)CC(=O)OC(C)(C)C)c1ccccc1`: -4.9%.
The value for `Cc1cc(N2CCN(c3ccc([N+](=O)[O-])c4cccnc34)CC2)c2ccccc2n1` was -7.93%.
The same measure for `Cc1ccc(S(=O)(=O)N2CCN(c3ccc(C(F)(F)F)cc3[N+](=O)[O-])CC2)cc1`: 16%; for `CCC1(CC)C(=O)N(Cc2ccccc2)C(=O)N(Cc2ccccc2)C1=O`: -1.75%.
As for `CCN(c1ccccc1)S(=O)(=O)c1ccc(OC)c(NC(=O)Cc2ccccc2OC)c1`, the inhibition is -3.76%.
`CCN(CCNC(=O)C1CC(=O)N(CCc2ccccc2)C1)c1ccccc1` (centres undefined): the inhibition was -5.61%.
As for `CCOc1ccc(/C=N/NC(=S)NC2CC3CC2C2C=CCC32)cc1` (centres undefined), the inhibition is 7.16%.
The same measure for `COc1cccc(/C=N/NC(=S)NC2CC3CC2C2C=CCC32)c1O` (centres undefined): -6.6%; for `CC1CCCCC12NC(=O)N(CC(=O)NNC(=O)c1ccc(Br)cc1)C2=O` (centres undefined): 1.45%; for `CCSc1nnc(NC(=O)CSC2=NN3CCCC(=O)N=C3S2)s1`: 2.54%.
The same measure for `CN(c1cccc(NC(=O)Cc2ccccc2)c1)S(C)(=O)=O`: 5.18%.
Consider `O=C(NC(C(=O)N/N=C/c1ccccc1)c1n[nH]c(=O)c2ccccc12)c1ccccc1` (centres undefined), for which the inhibition was 2.9%.
The value for `O=C(NC(C(=O)N/N=C/c1ccncc1)c1n[nH]c(=O)c2ccccc12)c1ccccc1` (centres undefined) was 2.1%.
The same measure for `COc1ccc(CC(=O)Nc2ccccc2N2CCCC2)cc1`: 0.8%; for `Cc1ccc(C2CC(=O)C=C(O)C2)cc1` (centres undefined): 9.89%; for `COc1ccc(CNC(=O)NCCc2c[nH]c3ccccc23)cc1`: 9.15%.
The value for `CSc1ccccc1NC(=O)COc1nsnc1N1CCOCC1` was 2.19%; that for `Cc1cccc(NC(=O)CSc2nc(N)c(NC(=O)c3ccccc3F)c(=O)[nH]2)c1` was -17.1%; that for `COC(=O)c1ccc2[nH]c(C(C)(C)O)c(C)c2c1` was -3.19%.
`c1ccc(C2Oc3ccccc3C3CC(c4cccs4)=NN32)cc1` (centres undefined): the inhibition was -7.12%.
The value for `COc1ccc(C2=NN3C(C2)c2ccccc2OC3c2cccs2)cc1` (centres undefined) was -3.24%.
The value for `COC(=O)COc1cc(=O)oc2ccc(NS(=O)(=O)c3ccccc3)cc12` was 11.6%; that for `Cn1cc(C(=O)c2cccc(Cl)c2Cl)cc1C#N` was -7.62%.
The same measure for `COc1ccc(C)cc1NS(=O)(=O)c1ccc(NC(=O)CN(c2cc([N+](=O)[O-])ccc2C)S(C)(=O)=O)cc1`: 0.68%; for `Cc1ccc([N+](=O)[O-])cc1N(CC(=O)NC1CCCC1)S(C)(=O)=O`: -1.93%.
Consider `CCN1CCN(C(c2cc(OC)c(OC)c(OC)c2)c2nnnn2C(C)C)CC1` (centres undefined), for which the inhibition was -6.3%.
The same measure for `CCN1C(=NCCc2ccc([N+](=O)[O-])cc2)N[C@@H](c2ccccc2)[C@H](C(=O)OC)[C@H]1C`: -8.81%; for `CCN1C(=NCCc2cccnc2)N[C@@H](c2ccccc2)[C@H](C(=O)OC)[C@H]1C`: -0.82%.
Consider `COc1ccc(Nc2oc(-c3ccccc3)nc2C#N)cc1`, for which the inhibition was -0.48%.
As for `FC(F)(F)c1ccc(-n2cnc3ccccc32)nc1`, the inhibition is -0.78%.
The same measure for `COC(=O)c1ccc(N2CCN(c3ccccc3)CC2)nc1`: -3.88%; for `Cc1c(Nc2nc(-c3ccccc3)cs2)c(=O)n(-c2ccccc2)n1C`: 0.86%.
